# Laboratory results as given in PubChem BioAssay (NCATS).
# Where “and” joins values, the source holds several entries; their conditions need not be identical. Equal entries are not always repeated. Inconclusive results are not listed. Where a call stands in place of a potency, no number is given. Calls of active or inactive are those of the source. Unless noted, the call rests on the fitted dose curve; in most records, active means well fitted curve in the direction sought with a large enough effect; inconclusive means small, poorly fitted or top-dose-only effect, or another doubt; inactive means no such curve, though single readings can be large; an effect the other way counts as inactive or inconclusive.
# How the values were obtained:
# [1] = Primary qHTS for inhibitors of nuclear receptor binding SET domain protein 2 (NSD2) in an isogenic RCH-ACV NSD2 p.E1099K mutant (9B) (AID 1645876); further: nearly all actives have a fitted effect of over 70% in size; further: potency means the concentration at half of the fitted maximal effect
# [2] = Primary qHTS for inhibitors of nuclear receptor binding SET domain protein 2 (NSD2) in an RCH-ACV wild type WT cells (2C) (AID 1645877); further: nearly all actives have a fitted effect of over 70% in size; further: potency means the concentration at half of the fitted maximal effect
# [3] = target: Metallo-beta-lactamase type 2 (Klebsiella pneumoniae) (UniProt C7C422); assay: qHTS to identify inhibitors of the New Delhi Metallo-beta-lactamase (NDM): assay validation screen against the NCATS LOPAC Collection (AID 1794843); further: potency means the concentration at half of the fitted maximal effect
# Summary of the method: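 Absorbance at 485 nm from nitrocefin turnover (50 uM solution added), read at plateau, gives the read-out. Compounds in DMSO were incubated first with 2 nM final NDM-1 in pH 7.0 HEPES buffer containing 1 uM ZnSO4 and 0.01% Tween20.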
# [4] = target: Phospholipid hydroperoxide glutathione peroxidase GPX4 (Homo sapiens) (UniProt P36969); assay: Primary qHTS Assay for Inhibitors of Recombinant Selenoprotein Glutathione Peroxidase 4 (GPX4) (AID 1845192); conditions: outcome: dose series up to 50 µM unless noted; further: nearly all actives have a fitted effect of over 65% in size
# Summary of the method: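 qHTS, GR-coupled: GPX4 200 nM + cpd 30 min RT → GSH 1 mM, NADPH 0.5 mM, GR 100 nM → CHP 0.5 mM start; fluor 340/450 at t0 and t15 min; no-enzyme wells as control.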
# [5] = target: Glutathione peroxidase 1 (Homo sapiens) (UniProt P07203); assay: Primary qHTS Assay for Inhibitors of Recombinant Selenoprotein Glutathione Peroxidase 1 (GPX1) (AID 1845191); further: nearly all actives have a fitted effect of over 65% in size
# Summary of the method: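 GPX1 10 nM, GR 100 nM, GSH 1 mM, NADPH 0.5 mM, CHP 0.5 mM (final). 30-min cpd preincubation, RT. Ex340/Em450 read t=0, t=15 min.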
# [6] = target: Catechol O-methyltransferase (Homo sapiens) (UniProt P21964); assay: Confirmatory Screen for Target Class Profiling of Small Molecule Inhibitors of Methyltransferases (AID 1745852; calls by dose curve); conditions: MTase-Glo luminescence, SAH detection, recombinant enzyme; measured here: COMT max response; stronger effect = lower value
# [7] = target: Guanidinoacetate N-methyltransferase (Homo sapiens) (UniProt Q14353); assay: as above; conditions: MTase-Glo luminescence, SAH detection, recombinant enzyme; at 57.3 µM (top of the series)
# [8] = target: Nicotinamide N-methyltransferase (Homo sapiens) (UniProt P40261); assay: as above; conditions: MTase-Glo luminescence, SAH detection, recombinant enzyme; measured here: NNMT max response; stronger effect = lower value
# [9] = target: Phenylethanolamine N-methyltransferase (Homo sapiens) (UniProt P11086); assay: as above; conditions: MTase-Glo luminescence, SAH detection, recombinant enzyme; measured here: PNMT max response; stronger effect = lower value
# [10] = target: Rap guanine nucleotide exchange factor 3 (Homo sapiens) (UniProt O95398); assay: Confirmatory qHTS for agonist of cAMP-regulated guanine nucleotide exchange factor 3 (EPAC1) (AID 1645881);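 further: EPAC1 catalysed release of BODIPY-GDP from Rap1B seen as fluorescence loss; nearly all actives have a fitted effect of over 75% in size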
# [11] = target: Rap guanine nucleotide exchange factor 4 (Homo sapiens) (UniProt Q8WZA2); assay: Confirmatory qHTS for agonist of cAMP-regulated guanine nucleotide exchange factor 4 (EPAC2) (AID 1645884);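 further: nucleotide exchange releases bodipy-GDP from Rap1 and this lowers its fluorescence; nearly all actives have a fitted effect of over 65% in size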
# [12] = target: Luciferin 4-monooxygenase (Photinus pyralis) (UniProt P08659); assay: Primary firefly luciferase (FLuc) qHTS assay for identification of artifact compounds. (AID 1845220); further: nearly all actives have a fitted effect of over 60% in size
# Summary of the method: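 qHTS, 15 min compound preincubation with substrate (10 uM luciferin, 10 uM ATP) at RT, then 10 nM FLuc; 5 min; luminescence; % inhibition vs no-enzyme/DMSO controls, 4-parameter Hill fit.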
# [13] = Primary fluorescence-based thiol-reactive (MSTI) qHTS assay for identification of artifact compounds. (AID 1845221);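 further: thiol-reactive compounds lower the probe fluorescence signal; nearly all actives have a fitted effect of over 65% in size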
# Summary of the method: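 A multi-concentration qHTS design tested compounds against 4 uM MSTI, pH 7.4 phosphate-buffered saline. Plates were protected from light for 1 h at room temperature before imaging fluorescence.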
# [14] = test system: Nanoluciferase (engineered Oplophorus gracilirostris luciferase); assay: Primary Nanoluciferase (NLuc) qHTS assay for identification of artifact compounds. (AID 1845222)
# Summary of the method: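 Luminescence read-out of secreted NLuc in S16 cell conditioned medium (1:55); compounds tested with 15 min RT preincubation, then Nano-Glo substrate 1:100, 5 min. % inhibition vs no-enzyme and DMSO controls, 4-parameter Hill fit.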
# [15] = Primary redox qHTS assay for identification of artifact compounds. (AID 1845223)
# Summary of the method: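 Redox-cycling detection via DTT (250 uM final) oxidation coupled to Amplex Red (25 uM)/HRP (250 mU/mL) in HBSS. 15 min preincubation plus 30 min after DTT, room temperature. Ex/Em 525/598 nm; 4-parameter Hill fit against DMSO and 10 uM DA3003.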
# Nicotinamide N-methyltransferase (Homo sapiens), sequence (P40261 whole entry, looked up): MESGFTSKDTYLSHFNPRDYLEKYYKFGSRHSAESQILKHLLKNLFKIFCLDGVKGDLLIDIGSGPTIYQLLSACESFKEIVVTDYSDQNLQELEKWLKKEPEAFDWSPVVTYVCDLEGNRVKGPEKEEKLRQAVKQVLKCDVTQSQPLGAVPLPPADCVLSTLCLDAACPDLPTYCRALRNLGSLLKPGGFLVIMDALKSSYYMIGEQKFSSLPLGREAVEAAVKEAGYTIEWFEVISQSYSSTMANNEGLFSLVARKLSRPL
# Glutathione peroxidase 1 (Homo sapiens), sequence (P07203 whole entry, looked up): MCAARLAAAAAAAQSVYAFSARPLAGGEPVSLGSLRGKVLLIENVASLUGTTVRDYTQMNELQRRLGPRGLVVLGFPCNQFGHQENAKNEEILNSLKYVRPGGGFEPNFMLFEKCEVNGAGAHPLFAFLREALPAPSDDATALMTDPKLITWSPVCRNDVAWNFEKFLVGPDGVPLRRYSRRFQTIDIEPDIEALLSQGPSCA
# Metallo-beta-lactamase type 2 (Klebsiella pneumoniae), sequence (C7C422 whole entry, looked up): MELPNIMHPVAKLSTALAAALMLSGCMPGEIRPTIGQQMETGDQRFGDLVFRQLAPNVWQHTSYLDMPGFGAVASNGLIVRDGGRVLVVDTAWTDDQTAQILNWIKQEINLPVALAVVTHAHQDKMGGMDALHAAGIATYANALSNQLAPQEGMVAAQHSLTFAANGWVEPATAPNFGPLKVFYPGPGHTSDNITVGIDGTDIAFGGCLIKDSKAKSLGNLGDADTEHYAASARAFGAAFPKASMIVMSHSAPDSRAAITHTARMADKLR
# Phenylethanolamine N-methyltransferase (Homo sapiens), sequence (P11086 whole entry, looked up): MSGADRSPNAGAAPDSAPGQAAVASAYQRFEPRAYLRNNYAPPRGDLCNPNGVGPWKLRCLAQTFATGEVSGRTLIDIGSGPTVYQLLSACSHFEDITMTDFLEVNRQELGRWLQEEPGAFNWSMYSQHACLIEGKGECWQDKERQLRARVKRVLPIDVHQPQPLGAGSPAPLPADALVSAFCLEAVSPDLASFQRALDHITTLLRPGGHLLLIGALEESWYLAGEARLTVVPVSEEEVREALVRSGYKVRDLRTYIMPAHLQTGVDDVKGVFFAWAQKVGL
# Phospholipid hydroperoxide glutathione peroxidase GPX4 (Homo sapiens), sequence (P36969 whole entry, looked up): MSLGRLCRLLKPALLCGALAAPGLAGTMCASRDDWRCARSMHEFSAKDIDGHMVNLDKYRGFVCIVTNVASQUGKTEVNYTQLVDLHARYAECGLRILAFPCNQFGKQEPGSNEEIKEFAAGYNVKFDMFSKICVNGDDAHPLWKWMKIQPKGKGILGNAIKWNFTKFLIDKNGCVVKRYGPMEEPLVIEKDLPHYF
# Catechol O-methyltransferase (Homo sapiens), sequence (P21964 whole entry, looked up): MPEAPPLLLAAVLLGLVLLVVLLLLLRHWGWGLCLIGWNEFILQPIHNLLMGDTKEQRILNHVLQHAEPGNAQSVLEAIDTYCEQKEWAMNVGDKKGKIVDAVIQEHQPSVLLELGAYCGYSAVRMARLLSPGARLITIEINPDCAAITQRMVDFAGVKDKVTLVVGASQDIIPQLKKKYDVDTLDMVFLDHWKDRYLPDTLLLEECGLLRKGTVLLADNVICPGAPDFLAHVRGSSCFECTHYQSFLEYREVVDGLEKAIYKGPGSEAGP
# Rap guanine nucleotide exchange factor 3 (Homo sapiens), sequence (O95398 whole entry, looked up): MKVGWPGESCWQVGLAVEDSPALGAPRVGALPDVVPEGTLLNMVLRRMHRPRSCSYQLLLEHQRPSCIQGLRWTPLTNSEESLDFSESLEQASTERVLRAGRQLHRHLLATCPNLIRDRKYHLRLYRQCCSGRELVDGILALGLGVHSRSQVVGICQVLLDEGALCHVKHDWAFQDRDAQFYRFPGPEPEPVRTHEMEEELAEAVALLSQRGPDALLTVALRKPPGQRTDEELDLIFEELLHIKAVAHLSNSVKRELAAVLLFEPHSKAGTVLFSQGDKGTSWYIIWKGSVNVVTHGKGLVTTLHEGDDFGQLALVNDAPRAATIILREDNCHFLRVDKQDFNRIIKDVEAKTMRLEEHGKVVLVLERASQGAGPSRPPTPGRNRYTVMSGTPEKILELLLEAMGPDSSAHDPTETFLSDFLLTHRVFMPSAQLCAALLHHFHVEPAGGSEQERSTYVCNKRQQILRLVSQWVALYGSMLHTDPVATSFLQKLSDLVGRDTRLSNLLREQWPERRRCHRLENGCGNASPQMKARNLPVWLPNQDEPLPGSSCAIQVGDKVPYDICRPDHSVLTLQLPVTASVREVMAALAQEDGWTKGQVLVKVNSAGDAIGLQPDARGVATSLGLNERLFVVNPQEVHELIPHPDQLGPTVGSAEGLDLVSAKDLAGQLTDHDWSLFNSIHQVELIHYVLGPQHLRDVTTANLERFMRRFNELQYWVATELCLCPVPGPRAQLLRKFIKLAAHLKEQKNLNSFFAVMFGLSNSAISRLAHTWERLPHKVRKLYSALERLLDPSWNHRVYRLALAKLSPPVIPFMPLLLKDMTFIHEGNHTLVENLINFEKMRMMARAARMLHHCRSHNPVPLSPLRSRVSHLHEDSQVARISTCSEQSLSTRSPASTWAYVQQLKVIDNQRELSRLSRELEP
# Rap guanine nucleotide exchange factor 4 (Homo sapiens), sequence (Q8WZA2 whole entry, looked up): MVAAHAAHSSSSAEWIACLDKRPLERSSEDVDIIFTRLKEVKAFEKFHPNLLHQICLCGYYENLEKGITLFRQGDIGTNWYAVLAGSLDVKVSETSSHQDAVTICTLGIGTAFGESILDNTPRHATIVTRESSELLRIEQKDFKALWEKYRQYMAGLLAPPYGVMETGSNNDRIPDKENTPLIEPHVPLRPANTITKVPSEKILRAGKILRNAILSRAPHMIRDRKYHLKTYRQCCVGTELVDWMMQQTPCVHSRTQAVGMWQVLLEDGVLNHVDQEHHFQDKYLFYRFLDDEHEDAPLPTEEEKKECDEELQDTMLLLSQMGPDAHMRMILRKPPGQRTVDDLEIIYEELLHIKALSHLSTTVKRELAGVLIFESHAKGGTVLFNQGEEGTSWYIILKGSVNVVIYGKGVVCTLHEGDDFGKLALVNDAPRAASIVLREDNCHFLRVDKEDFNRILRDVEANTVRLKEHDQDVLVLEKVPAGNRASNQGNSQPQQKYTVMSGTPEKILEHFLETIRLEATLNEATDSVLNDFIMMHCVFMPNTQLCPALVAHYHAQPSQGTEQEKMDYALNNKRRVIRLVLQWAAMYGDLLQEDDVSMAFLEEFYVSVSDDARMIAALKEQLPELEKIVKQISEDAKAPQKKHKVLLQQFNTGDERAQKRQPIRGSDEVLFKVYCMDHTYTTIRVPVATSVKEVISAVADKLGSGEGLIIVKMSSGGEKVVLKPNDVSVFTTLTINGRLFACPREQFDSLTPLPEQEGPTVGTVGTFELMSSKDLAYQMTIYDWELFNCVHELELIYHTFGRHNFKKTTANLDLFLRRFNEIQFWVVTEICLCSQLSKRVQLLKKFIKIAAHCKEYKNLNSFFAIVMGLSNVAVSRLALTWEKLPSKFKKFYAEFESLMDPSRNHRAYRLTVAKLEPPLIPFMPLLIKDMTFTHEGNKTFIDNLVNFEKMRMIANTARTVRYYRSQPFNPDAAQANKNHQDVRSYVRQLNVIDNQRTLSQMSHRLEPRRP
compound,measurement,setting,value
CCN(CC)CC(=O)Nc1c(C)cccc1C,Potency,[1],inactive
same,Potency,[2],inactive
same,Potency,[3],inactive
same,outcome,[4],inactive
C[N+](C)(C)CCOC(=O)CCC(=O)OCC[N+](C)(C)C,Potency,[1],inactive
same,Potency,[2],inactive
same,Potency,[3],inactive
same,Potency,[5],inactive
same,outcome,[4],inactive
CCCC(C(=O)OCCN(CC)CC)(c1ccccc1)c1ccccc1,Potency,[1],13.3 µM (active)
same,Potency,[2],11.9 µM (active)
same,Potency,[3],inactive
same,Potency,[5],inactive
same,outcome,[4],inactive
c1cnc(N2CCN(Cc3ccc4c(c3)OCO4)CC2)nc1,Potency,[1],inactive
same,Potency,[2],inactive
same,Potency,[3],inactive
same,outcome,[4],inactive
CCn1cc(C(=O)O)c(=O)c2cc3c(cc21)OCO3,Potency,[1],inactive
same,Potency,[2],inactive
same,Potency,[3],inactive
same,Potency,[5],inactive
same,outcome,[4],inactive
Cc1cc(C)c(/C=C2\C(=O)Nc3ccccc32)[nH]1,Potency,[1],inactive
same,Potency,[2],inactive
same,Potency,[3],inactive
same,outcome,[4],inactive
C[n+]1cc2c3c(ccc2c2ccc4cc5c(cc4c21)OCO5)OCO3,Potency,[1],0.58 µM (active)
same,Potency,[2],0.411 µM (active)
same,Potency,[5],inactive
same,outcome,[4],inactive
CC(C(=O)O)c1ccc(CC2CCCC2=O)cc1 (stereo unspecified),Potency,[1],inactive
same,Potency,[2],inactive
same,Potency,[5],inactive
same,outcome,[4],inactive
COc1cc(C(=O)OCCCN2CCCN(CCCOC(=O)c3cc(OC)c(OC)c(OC)c3)CC2)cc(OC)c1OC,Potency,[2],23.7 µM (active)
same,activity,[6],-6.42%
same,"activity change, negative = inhibition",[7],9.88%
same,activity,[8],-4.53%
same,activity,[9],1.01%
same,Potency,[3],inactive
same,Potency,[5],inactive
same,outcome,[4],inactive
CC(C)NCC(O)c1cc(O)cc(O)c1 (stereo unspecified),Potency,[1],inactive
same,Potency,[2],inactive
same,Potency,[5],inactive
same,outcome,[4],inactive
O=C(O)CN(CCN(CC(=O)O)CC(=O)O)CCN(CC(=O)O)CC(=O)O,Potency,[1],inactive
same,Potency,[3],2.82 µM (active)
same,Potency,[5],inactive
same,outcome,[4],inactive
O=C(O)CP(=O)(O)O,Potency,[1],inactive
same,Potency,[2],inactive
same,outcome,[4],inactive
CN(C)C(=O)Oc1cccc([N+](C)(C)C)c1,Potency,[1],inactive
same,Potency,[2],inactive
same,Potency,[5],inactive
same,outcome,[4],inactive
c1ccc2c(c1)CCCC2C1=NCCN1 (stereo unspecified),Potency,[1],inactive
same,Potency,[2],inactive
same,outcome,[4],inactive
Cc1nc2ccccn2c(=O)c1CCN1CCC(C(=O)c2ccc(F)cc2)CC1,Potency,[1],inactive
same,Potency,[5],inactive
same,outcome,[4],inactive
COc1ccc(CCN(C)CCCC(C#N)(c2cc(OC)c(OC)c(OC)c2)C(C)C)cc1OC (stereo unspecified),Potency,[2],15 µM (active)
same,Potency,[3],inactive
same,Potency,[5],inactive
same,outcome,[4],inactive
NC(=O)c1cn(Cc2c(F)cccc2F)nn1,Potency,[1],inactive
same,Potency,[2],inactive
same,Potency,[5],inactive
same,outcome,[4],inactive
Cc1ccc(/C(=C\CN2CCCC2)c2ccccn2)cc1,Potency,[1],inactive
same,Potency,[5],inactive
same,outcome,[4],inactive
CC(C)COCC(CN(Cc1ccccc1)c1ccccc1)N1CCCC1 (stereo unspecified),Potency,[1],2.99 µM (active) and 16.6 µM (active)
same,Potency,[2],4.22 µM (active) and 16.6 µM (active)
same,Potency,[5],inactive
same,outcome,[4],inactive
CC(C)(C)c1ccc(C(=O)CCCN2CCC(OC(c3ccccc3)c3ccccc3)CC2)cc1,Potency,[1],11.9 µM (active)
same,Potency,[2],9.44 µM (active)
same,Potency,[5],inactive
same,outcome,[4],inactive
CN1C(=O)CC[C@H]1c1cccnc1,Potency,[1],inactive
same,Potency,[2],inactive
same,outcome,[4],inactive
NC(=Nc1ccccc1)Nc1ccccc1,Potency,[2],inactive
same,Potency,[5],inactive
same,outcome,[4],inactive
CC1=NS(=O)(=O)c2cc(Cl)ccc2N1,Potency,[1],inactive
same,Potency,[2],inactive
same,outcome,[4],inactive
C[C@@H](O)[C@H]1C(=O)N2C(C(=O)O)=C(SCCN=CN)C[C@H]12,Potency,[1],inactive
same,Potency,[2],inactive
same,Potency,[5],inactive
same,outcome,[4],inactive
CC[N+](C)(C)c1cccc(O)c1,Potency,[1],inactive
same,Potency,[2],inactive
same,Potency,[5],inactive
same,outcome,[4],inactive
CCOC(=O)c1cnc2c(cnn2CC)c1NN=C(C)C,Potency,[2],inactive
same,outcome,[4],inactive
Cc1nc2c([nH]1)c(=O)n(C)c(=O)n2Cc1ccco1,Potency,[2],inactive
same,Potency,[3],inactive
same,Potency,[5],inactive
same,outcome,[4],inactive
CN(C(=O)CCCOc1ccc2[nH]c(=O)ccc2c1)C1CCCCC1,Potency,[2],inactive
same,Potency,[3],inactive
same,Potency,[5],inactive
same,outcome,[4],inactive
COC(=O)C1=C(C)NC(C)=C(C(=O)OCCN(C)Cc2ccccc2)C1c1cccc([N+](=O)[O-])c1 (stereo unspecified),Potency,[2],23.7 µM (active)
same,Potency,[10],inactive
same,Potency,[11],inactive
same,outcome,[4],inactive
CN(C)CC[C@@H](c1ccc(Br)cc1)c1ccccn1,Potency,[1],inactive
same,activity,[6],-5.16%
same,"activity change, negative = inhibition",[7],1.79%
same,activity,[8],-23.7%
same,activity,[9],0.473%
same,Potency,[5],inactive
same,outcome,[4],inactive
CN=C(NC#N)NCCSCc1nc[nH]c1C,Potency,[1],inactive
same,Potency,[2],inactive
same,outcome,[4],inactive
Nc1ncn([C@@H]2O[C@H](CO)[C@@H](O)[C@H]2O)c(=O)n1,Potency,[1],10.5 µM (active)
same,Potency,[2],9.34 µM (active)
same,outcome,[4],inactive
NC(=O)c1ncn([C@@H]2O[C@H](CO)[C@@H](O)[C@H]2O)c1O,Potency,[1],inactive
same,Potency,[2],inactive
same,outcome,[4],inactive
CCCN1C[C@H](CSC)C[C@@H]2c3cccc4[nH]cc(c34)C[C@H]21,Potency,[1],inactive
same,activity,[6],-0.209%
same,"activity change, negative = inhibition",[7],5.03%
same,activity,[8],-3.93%
same,activity,[9],0.569%
same,Potency,[5],inactive
same,outcome,[4],inactive
same,outcome,[12],inactive
same,outcome,[13],inactive
same,outcome,[14],inactive
same,outcome,[15],inactive
